Assay results reported in PubChem BioAssay (NCI).
About 79,000 compounds went through this panel and 15% of them were active in at least one assay; those are over-represented in the sample as a whole. Values without a mark were called inactive. Calls of active or inactive are those of the source. No stated cut-off is given here; in the data, active means growth inhibition above about 70%; inactive means the rest.

Assay: NCI Yeast Anticancer Drug Screen. Data for the sgs1 mgt1 strain (AID 161);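 further: 0% = growth of cultures given vehicle only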
Settings: S. cerevisiae sgs1 mgt1 strain, at 50.0 µM, active compounds read high
Procedure, shortened: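 This yeast growth screen uses a strain with defined DNA-repair lesions; compound-treated growth is compared with vehicle-treated growth.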

First: C#CC(C)(C)OC(=O)Nc1cccc(Cl)c1
Second: Cc1cc(Cl)ccc1OCC(=O)OCC(C)(C)[N+](=O)[O-]
The growth inhibition of the first is lower: -16.1% for the first, 20.4% for the second.

Going from CCCCCCCCCCCCCC(=O)OCC(CCS(=O)(=O)O[C@H]1CC[C@@]2(C)C(=CC[C@@H]3C2CC[C@]2(C)C(=O)CCC32)C1)OC(=O)CCCCCCCCCCCCC (stereo not given in full) to CCCCCCCCCCCCCCCCCCCCCCCCCCCCCCCCCCCCSC(=N)N, the growth inhibition rises from -15.3% to 3.8%.

Compared with C=CCc1oc(C)nc1CCCC, CCCCCCCCS(=O)(=O)N(C)C is lower in growth inhibition: 16.7% for the first, 0.4% for the second.

Going from O=C(/C=N\O)c1ccccc1[N+](=O)[O-] to C/C(CCc1ccccc1)=N\Nc1ccc([N+](=O)[O-])cc1[N+](=O)[O-], the growth inhibition falls from 7.6% to -2.9%.

First: OC1CCC(c2ccccc2)CC1 (stereo not given)
Second: c1ccc(C2=NC3CCCCC3S2)cc1 (stereo not given)
The growth inhibition of the first is higher: 19.9% for the first, 3.7% for the second.

Compared with Cc1ccc(N=Nc2ccc(C)cc2NC(=O)Nc2cc(C)ccc2C)cc1, Cc1ccc(N2C(=O)CS/C2=C(\C#N)c2nc3ccccc3[nH]2)cc1 is lower in growth inhibition: 27% for the first, -66.1% for the second.

First: CCOC(=O)C(=[N+]=[N-])C(=O)c1cc2ccccc2oc1=O
Second: CC(=O)NC(=O)NC1=NCCC(=O)N1CCc1c[nH]c2ccccc12
The growth inhibition of the first is higher: 13.6% for the first, -6.3% for the second.

Going from CC(C)C(CC1CCCCC1)C(C)O (stereo not given) to COC(=NC(C)C)NC(C)C, the growth inhibition rises from -14.6% to 5.65%.

Going from Cc1ccc(-n2nc3c(c(C#N)c2=O)-c2ccccc2C3=O)cc1 to CS(=O)(=O)OCC(Cc1ccccc1)N1C(=O)c2ccccc2C1=O (stereo not given), the growth inhibition rises from -31.8% to 17.9%.

First: Cc1cc(=O)n(C)c2ccc(N)cc12
Second: CC(=O)c1cc(-c2ccccn2)c(=O)n2ccccc12
The growth inhibition of the first is higher: -4% for the first, -19.9% for the second.

Compared with O=C1OC(c2ccccc2)=CC1(Cc1ccccc1)Cc1ccccc1, N#Cc1c(-c2ccccc2)cc(-c2ccccc2)[nH]c1=O is higher in growth inhibition: 4.35% for the first, 16.4% for the second.

First: COc1ccccc1C(=O)N/N=C/c1ccccc1Cl
Second: C[C@@]1(NC(=O)Cc2ccccc2)C(=O)N2CCS[C@@]21c1ccccc1
The growth inhibition of the first is higher: 32.4% for the first, -20.6% for the second.

Compared with c1cc(OCC2CO2)ccc1OCC1CO1 (stereo not given), OCc1ccc2[n+](c1)CCC1c3ccccc3NC21 (stereo not given) is lower in growth inhibition: 33.1% for the first, -18.6% for the second.

Compared with N#CC(CN1CCOCC1)[N+](=O)[O-] (stereo not given), C/C(CC(=O)Nc1cccc([N+](=O)[O-])c1)=N\NC(=O)CC#N is higher in growth inhibition: -14.2% for the first, 0.55% for the second.

Going from COC1NC(=O)Oc2ccccc21 (stereo not given) to COC(=O)c1cc(-c2ccc(OC)cc2)[nH]c(=O)c1C#N, the growth inhibition rises from -8.95% to 31.2%.

First: O=C1OC(c2ccccc2)(c2ccc(Cl)cc2)CC1/C=C(\c1ccccc1)c1ccc(Cl)cc1 (stereo not given)
Second: COc1cc(/C=C/C(=O)c2sc(-n3nc(-c4ccccc4)cc3-c3ccccc3)nc2C)ccc1O
The growth inhibition of the first is higher: 6.6% for the first, -34.4% for the second.

Compared with CO/C=C/c1cc2c(cc1Br)OCO2, O=C(O)c1cc2cc(O)ccc2[nH]1 is lower in growth inhibition: 25.4% for the first, 20.9% for the second.

Compared with C=C1C(=O)O[C@H]2[C@H]1CC(=O)/C(C)=C/CC[C@@]1(C)O[C@@H]21, COc1ccc(C2SC(N)=Nc3c2c(C)nn3C(=O)c2ccc(Cl)cc2)cc1 (stereo not given) is lower in growth inhibition: 32.8% for the first, 22.6% for the second.

First: NC(Cc1c[nH]c2ccc(F)cc12)C(=O)O (stereo not given)
Second: c1cc2nc(c1)CSCCCCCCCSC2
The growth inhibition of the first is lower: -29.8% for the first, 30.2% for the second.

With C=C1CC[C@@H]2C(C)(C)CCC[C@@]2(C)[C@@H]1Cc1cc(O)ccc1O the growth inhibition was 87% (active).
For COC(=O)COc1cc2c(cc1C(C)c1ccc(O)cc1)OCO2 (stereo not given), the growth inhibition was 99% (active).

Assay: NCI Yeast Anticancer Drug Screen. Data for the cln2 rad14 strain (AID 165);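 further: 0% = growth equal to vehicle treated cultures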
Settings: S. cerevisiae cln2 rad14 strain, at 50.0 µM, active compounds read high
Procedure, shortened: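 Readout is yeast growth inhibition versus vehicle-treated controls, using a strain with cln2 and rad14 alterations exposed to compound.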

Compared with C#CC(C)(C)OC(=O)Nc1cccc(Cl)c1, Cc1cc(Cl)ccc1OCC(=O)OCC(C)(C)[N+](=O)[O-] is lower in growth inhibition: -8.35% for the first, -80.2% for the second.

Compared with CCCCCCCCCCCCCC(=O)OCC(CCS(=O)(=O)O[C@H]1CC[C@@]2(C)C(=CC[C@@H]3C2CC[C@]2(C)C(=O)CCC32)C1)OC(=O)CCCCCCCCCCCCC (stereo not given in full), CCCCCCCCCCCCCCCCCCCCCCCCCCCCCCCCCCCCSC(=N)N is higher in growth inhibition: -26.6% for the first, -7.05% for the second.

First: C=CCc1oc(C)nc1CCCC
Second: CCCCCCCCS(=O)(=O)N(C)C
The growth inhibition of the first is higher: 27.4% for the first, -28.3% for the second.

Going from O=C(/C=N\O)c1ccccc1[N+](=O)[O-] to C/C(CCc1ccccc1)=N\Nc1ccc([N+](=O)[O-])cc1[N+](=O)[O-], the growth inhibition rises from -37.5% to -17%.

First: OC1CCC(c2ccccc2)CC1 (stereo not given)
Second: c1ccc(C2=NC3CCCCC3S2)cc1 (stereo not given)
The growth inhibition of the first is higher: 15.7% for the first, -32.3% for the second.

Compared with Cc1ccc(N=Nc2ccc(C)cc2NC(=O)Nc2cc(C)ccc2C)cc1, Cc1ccc(N2C(=O)CS/C2=C(\C#N)c2nc3ccccc3[nH]2)cc1 is lower in growth inhibition: -10.9% for the first, -57.9% for the second.

Compared with CCOC(=O)C(=[N+]=[N-])C(=O)c1cc2ccccc2oc1=O, CC(=O)NC(=O)NC1=NCCC(=O)N1CCc1c[nH]c2ccccc12 is higher in growth inhibition: -0.55% for the first, 6.25% for the second.

Going from CC(C)C(CC1CCCCC1)C(C)O (stereo not given) to COC(=NC(C)C)NC(C)C, the growth inhibition rises from -14.4% to 14.2%.

Going from Cc1ccc(-n2nc3c(c(C#N)c2=O)-c2ccccc2C3=O)cc1 to CS(=O)(=O)OCC(Cc1ccccc1)N1C(=O)c2ccccc2C1=O (stereo not given), the growth inhibition rises from -38.5% to 12.2%.

Compared with Cc1cc(=O)n(C)c2ccc(N)cc12, CC(=O)c1cc(-c2ccccn2)c(=O)n2ccccc12 is higher in growth inhibition: -14.8% for the first, -0.3% for the second.

Going from O=C1OC(c2ccccc2)=CC1(Cc1ccccc1)Cc1ccccc1 to N#Cc1c(-c2ccccc2)cc(-c2ccccc2)[nH]c1=O, the growth inhibition rises from -35.2% to 11.7%.

Compared with COc1ccccc1C(=O)N/N=C/c1ccccc1Cl, C[C@@]1(NC(=O)Cc2ccccc2)C(=O)N2CCS[C@@]21c1ccccc1 is higher in growth inhibition: -4.3% for the first, -3.2% for the second.

Going from c1cc(OCC2CO2)ccc1OCC1CO1 (stereo not given) to OCc1ccc2[n+](c1)CCC1c3ccccc3NC21 (stereo not given), the growth inhibition rises from -24.9% to -8.4%.

Compared with N#CC(CN1CCOCC1)[N+](=O)[O-] (stereo not given), C/C(CC(=O)Nc1cccc([N+](=O)[O-])c1)=N\NC(=O)CC#N is higher in growth inhibition: -24.6% for the first, 12.1% for the second.

First: COC1NC(=O)Oc2ccccc21 (stereo not given)
Second: COC(=O)c1cc(-c2ccc(OC)cc2)[nH]c(=O)c1C#N
The growth inhibition of the first is lower: -3.3% for the first, 20.4% for the second.

First: O=C1OC(c2ccccc2)(c2ccc(Cl)cc2)CC1/C=C(\c1ccccc1)c1ccc(Cl)cc1 (stereo not given)
Second: COc1cc(/C=C/C(=O)c2sc(-n3nc(-c4ccccc4)cc3-c3ccccc3)nc2C)ccc1O
The growth inhibition of the first is lower: -10.4% for the first, 4.9% for the second.

Compared with CO/C=C/c1cc2c(cc1Br)OCO2, O=C(O)c1cc2cc(O)ccc2[nH]1 is higher in growth inhibition: 0.75% for the first, 3% for the second.

Going from C=C1C(=O)O[C@H]2[C@H]1CC(=O)/C(C)=C/CC[C@@]1(C)O[C@@H]21 to COc1ccc(C2SC(N)=Nc3c2c(C)nn3C(=O)c2ccc(Cl)cc2)cc1 (stereo not given), the growth inhibition falls from 21.4% to -18.1%.

First: NC(Cc1c[nH]c2ccc(F)cc12)C(=O)O (stereo not given)
Second: c1cc2nc(c1)CSCCCCCCCSC2
The growth inhibition of the first is lower: -37% for the first, -3.45% for the second.

In the case of C=C1CC[C@@H]2C(C)(C)CCC[C@@]2(C)[C@@H]1Cc1cc(O)ccc1O, the growth inhibition is reported as 87.2% (active).
With COC(=O)COc1cc2c(cc1C(C)c1ccc(O)cc1)OCO2 (stereo not given) the growth inhibition was 99.1% (active).
